L3MBTL1 block: qHTS Assay for the Inhibitors of L3MBTL1; AlphaScreen L3MBTL1–H3K9me1 peptide binding; Potency, µM (doses to about 57.1 µM), without a hit: at the top dose activity, negative = inhibition, hits mostly inhibitors; 0.66% of 230,000 active; AID 485360, 2010; further: potency means the concentration at half of the fitted maximal effect; on the % scale 0 is the no-effect control and ±100 the full control effect; nearly all actives have a fitted effect of over 60% in size
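Displacement of a biotinylated histone H3(1-15) peptide monomethylated at Lys9 (75 nM) from L3MBTL1 (50 nM) was measured by AlphaScreen after a 30 min room-temperature compound incubation; cefsulodin titration served as intraplate control.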
PI5P4Ka inh: qHTS for Inhibitors of phosphatidylinositol 5-phosphate 4-kinase (PI5P4K). Phosphatidylinositol 5-phosphate 4-kinase type-2 alpha (Homo sapiens), P48426. PI5P4Kalpha enzyme, ADP-Glo luminescence, 60 min; hits give low values. max response, %. 1.2% of 330,000 active; active means max response of -50% or lower; inconclusive means between -30% and -50%; inactive means -30% or higher; further: value at the top dose of about 77 µM; on the % scale 0 is the no-effect control and ±100 the full control effect
Target sequence (P48426 whole entry, looked up): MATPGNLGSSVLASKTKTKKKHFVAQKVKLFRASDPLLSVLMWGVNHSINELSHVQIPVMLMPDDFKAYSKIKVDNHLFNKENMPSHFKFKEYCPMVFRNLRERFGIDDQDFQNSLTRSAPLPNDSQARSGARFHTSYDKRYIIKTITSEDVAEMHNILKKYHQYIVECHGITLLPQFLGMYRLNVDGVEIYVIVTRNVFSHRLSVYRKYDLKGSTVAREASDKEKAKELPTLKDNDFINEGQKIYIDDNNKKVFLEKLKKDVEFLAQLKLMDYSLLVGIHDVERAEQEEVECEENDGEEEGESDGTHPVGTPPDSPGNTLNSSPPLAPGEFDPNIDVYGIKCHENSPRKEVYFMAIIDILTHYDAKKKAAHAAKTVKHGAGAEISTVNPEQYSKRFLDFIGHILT
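ADP-Glo luminescence end-point read after a 60 min room-temperature kinase reaction of PI5P4Kalpha plus substrate, initiated with ATP at 5 microM final. Buffer: 0.038 M HEPES pH 7.4, EGTA, 0.1% CHAPS, 5% DMSO.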
BAZ2B block: qHTS Assay for Inhibitors of BAZ2B | AlphaScreen BAZ2B-H3K14Ac peptide displacement | Bromodomain adjacent to zinc finger domain protein 2B (Homo sapiens), Q9UIF8 | Potency, µM (titrated, usually from 114 µM), without a hit: at the top dose activity change, negative = inhibition, most hits filed as inhibitors | 4.4% of 360,000 active; further: potency means the concentration at half of the fitted maximal effect; on the % scale 0 is the no-effect control and ±100 the full control effect; nearly all actives have a fitted effect of over 60% in size
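Complex of BAZ2B and biotin-H3K14Ac (50 nM apiece) forms over 30 min at RT, then faces library compounds up to 110 uM for another 30 min; AlphaScreen beads added, 20 min dark incubation, luminescence read.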
JMJD2A Tudor: qHTS Assay for Inhibitors of JMJD2A-Tudor Domain; 4.4% of 390,000 active; Lysine-specific demethylase 4A (Homo sapiens), O75164; Potency, µM (doses to about 114 µM), without a hit: at the top dose activity change, negative = inhibition, usual class: inhibitors; AlphaScreen JMJD2A-Tudor / H3K4me3 peptide binding; further: potency means the concentration at half of the fitted maximal effect; on the % scale 0 is the no-effect control and ±100 the full control effect; nearly all actives have a fitted effect of over 50% in size
HP1b chromo inh: HTS for Inhibitors of HP1-beta Chromodomain Interactions with Methylated Histone Tails. Chromobox protein homolog 1 (Homo sapiens), P83916. AlphaScreen HP1-beta / biotin-H3K9me3 peptide binding. Potency, µM (series often up to 114 µM), for inactives: at the top dose activity change, negative = inhibition, hits mostly inhibitors. 0.56% of 390,000 active; further: potency means the concentration at half of the fitted maximal effect; nearly all actives have a fitted effect of over 70% in size
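Compound inhibition of the preformed complex between 50 nM HP1-beta and 50 nM biotinylated H3K9me3 peptide was read by AlphaScreen. Buffer was PBS pH 7.4 with 0.01% Tween-20. Incubations ran 30 min at room temperature, with 10 ug/mL donor/acceptor beads.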
JMJD2E inh: qHTS Assay for Inhibitors of Human Jumonji Domain Containing 2E (JMJD2E); Lysine-specific demethylase 4E (Homo sapiens), B2RXH2; JMJD2E catalytic domain, FDH-coupled NADH fluorescence (FDH is formaldehyde dehydrogenase); Potency, µM (titrated, usually from 57.1 µM), inactives show at the highest dose activity change, negative = inhibition, hits mostly inhibitors; 1.6% of 230,000 active; AID 2147, 2009; active means well fitted inhibition curve with a large enough effect, not every such curve was filed as active; inconclusive means small, poorly fitted or top-dose-only effect, or another doubt; inactive means no such curve, though single readings can be large or run the other way;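 further: potency means the concentration at half of the fitted maximal effect; 0% = wells with enzyme and -100% = buffer wells without enzyme; nearly all actives have a fitted effect of over 50% in size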
Active calls of the source: *; ? = inconclusive; / = not tested or not shown; [ ] = another dose, or the depositor's remark. In the library only some 5.7% were active in any assay of this set; here they are far more common. Unless noted, the call rests on the fitted dose curve; in most records, active means well fitted inhibition curve with a large enough effect; inconclusive means small, poorly fitted or top-dose-only effect; inactive means no such curve, though single readings can be large or run the other way.

SMILES	L3MBTL1 block	PI5P4Ka inh	BAZ2B block	JMJD2A Tudor	HP1b chromo inh	JMJD2E inh
Cc1ccc(OC(C)C(=O)N2CCN(CCc3ccncc3)CC2)cc1C (stereo unspecified)	/	/	-3.6%	-29.8%	17.4%	/
Cn1nccc1C(=O)NC(=S)Nc1cc(Cl)cc(Cl)c1	/	-5.6	-16.1%	22.4µM*	-6.5%	/
Cc1cc(Cl)cc(C)c1OCCCCn1ccnc1	-2.4%	/	-38.6%	?	26.6%	-6.9%
CN(CCCn1cnc2c(OCc3ccccc3)ncnc21)Cc1ccco1	/	-2.3	/	/	/	/
CC(C)(C)OC(=O)NC(Cc1ccccc1)C(=O)NC1COC2CC(n3ccc(=O)[nH]c3=O)OC12 (stereo unspecified)	/	/	/	-0.7%	?	/
Cc1ccccc1C(=O)OCc1cc(=O)n2c(C)csc2n1	/	/	0.7%	-4.7%	8.1%	/
COc1cc(/C=C2\SC(=S)N(C(Cc3ccccc3)C(=O)O)C2=O)ccc1O (stereo unspecified)	-12.3%	-9.1	35.5µM*	-32.3%	?	1.2%
O=C(NNc1c2ccccc2nc2ccccc12)c1ccc(O)cc1	?	-27.7	28.2µM*	-32.3%	?	-1.2%
Cc1[nH]c(=O)[nH]c(=O)c1/C=N/NC(=O)[C@H](C)N	?	-27.7	50.1µM*	56.2µM*	32.5%	?
O=C(CSc1nc(-c2ccccc2)c2ccccc2n1)Nc1ccc(F)cc1	/	/	-1.6%	-10.4%	43.8%	/
CCn1c(CSc2nc3ccccc3[nH]2)n[nH]c1=S	6.7%	/	-3.2%	6.31µM*	10.9%	-2.6%
COc1cccc2sc(Nc3nc(-c4ccccn4)cs3)nc12	?	/	50.1µM*	/	/	1.5%
Cc1ccccc1CC1(CO)CCCN(C(=O)c2ccc3ncccc3c2)C1 (stereo unspecified)	3.6%	?	0.9%	8.91µM*	-1.9%	14.9%
CCOc1ccc(Br)cc1C1C(C(=O)Nc2ccccc2OC)=C(C)Nc2nnnn21 (stereo unspecified)	/	/	-10.2%	-12.0%	20.5%	/
Cc1ccc(-n2cccn2)c([C@@H]2C[C@H]3CN(C)C(=O)[C@]34CCCN24)c1	1.9%	-0.6	-2.6%	-21.4%	29.9%	3.0%
CCOc1cc(/C=C2\SC(=S)N(Nc3ccccc3)C2=O)ccc1O	?	-15.9	20µM*	0.0%[11.4 µM]	50.1µM*	3.9%
CN1CCN(C(=S)NCCc2ccccc2)CC1	-6.4%	/	44.7µM*	4.47µM*	56.2µM*	?
N#CC1=C(N)N(c2ccc(Cl)cc2)C2=C(C(=O)CCC2)C1c1cc(CN2CCOCC2)cs1 (stereo unspecified)	/	/	?	-22.8%	-0.9%	/
O=[N+]([O-])c1ccc(SCc2c(F)cccc2Cl)nc1	-7.8%	1.6	?	56.2µM*	-20.7%	-28.7%
O=c1cnnc(N/N=C/C2CC=CCC2)[nH]1 (stereo unspecified)	/	0.2	8.91µM*	31.6µM*	39.8%	-22.1%
O=C(NCCc1ccccc1)C1CC(=O)N(C2CCCCC2)C1 (stereo unspecified)	/	3.6	6.8%	-14.4%	10.8%	/
COc1cc(/C=N/n2c(C3CCCCC3)n[nH]c2=S)ccc1O	/	-5.4	-14.2%	11.2µM*	?	/
COC(=O)c1sc2cccc(F)c2c1S(=O)(=O)NCc1ccc(Cl)cc1	/	/	-21.1%	-19.0%	15.5%	/
N#Cc1cccc(OC2=NS(=O)(=O)c3ccccc32)c1	/	/	/	35.5µM*	/	/

Source: PubChem
